The list is not random: actives were taken first. Their share in the collection is about 11%.
VACV mCherry inh: qHTS for Stage-Specific Inhibitors of Vaccinia Orthopoxvirus: mCherry Reporter Primary qHTS. Vaccinia virus mCherry reporter infection, fluorescence. 310,000 tested, 0.63% active. Potency, µM (series often up to 36.5 µM), usual class: inhibitors; calls by dose curve; tested in A549 cells; also: nearly all actives have a fitted effect of over 35% in size
VACV Venus inh: qHTS for Stage-Specific Inhibitors of Vaccinia Orthopoxvirus: Venus Reporter Primary qHTS | AID 720580, 2013 | Potency, µM (top dose mostly 36.5 µM), usual class: inhibitors | Vaccinia virus Venus reporter expression, fluorescence | 330,000 tested, 0.46% active; calls by dose curve; tested in A549 cells; also: nearly all actives have a fitted effect of over 30% in size
Pf growth 96h: Primary qHTS for delayed death inhibitors of the malarial parasite plastid, 96 hour incubation | Potency, µM (doses to about 28.7 µM), hits mostly inhibitors | 320,000 tested, 6.9% active | P. falciparum luciferase reporter growth, 96 h | AID 504834, 2011
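Infected RBCs, 2% Hct / 0.05% parasitemia final; luciferase-reporter P. falciparum; cpd 96 h, 37 C, 5% CO2; luciferase detection reagent; luminescence.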
HCV inh: qHTS Assay for Inhibitors of Hepatitis C Virus (HCV) | Huh7.5.1 HCVcc-Cre infection, luciferase reporter, 44 h | Potency, µM (top dose mostly 41.8 µM), hits mostly inhibitors | 340,000 tested, 3.4% active | AID 651820, 2012
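1,000 cells/well; 4 h culture; + compound; + HCVcc-Cre (~0.5 moi); 44 h; luciferase substrate, RT 15 min; read 15 sec.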
NS1 inh: qHTS Assay for Inhibitors of Influenza NS1 Protein Function; Potency, µM (series often up to 46.1 µM); 270,000 tested, 0.4% active; AID 2326, 2010; calls by dose curve; also: actives are rising curves; nearly all actives have a fitted effect of over 50% in size
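Compounds were scored for reversing the slow growth caused by influenza A NS1 in S. cerevisiae, measured by optical density at 600 nm. Assay medium contained 2% galactose at pH 6.0; NS1-free yeast of the same strain were the positive control.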
Pf growth 48h: Primary qHTS for delayed death inhibitors of the malarial parasite plastid, 48 hour incubation; 310,000 tested, 5.9% active; P. falciparum luciferase growth in erythrocytes, 48 h; AID 504832, 2011; Potency, µM (highest dose often 28.7 µM), actives largely listed as inhibitors
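A one-generation exposure of luciferase-tagged malaria parasites in RPMI 1640/Albumax erythrocyte culture, 37 C and 5% CO2. Inhibition is inferred from decreased luminescence after adding detection reagent.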
Hits are given with their value. Unless noted, calls follow the shape of the dose curve; as a rule, active = well fitted inhibition curve with a large enough effect; inconclusive = small, poorly fitted or top-dose-only effect, or another doubt; inactive = no such curve, though single readings can be large or run the other way.

`CSC1=C(C#N)C(c2ccccc2Cl)C2=C(N1)c1ccccc1C2=O` (configuration not stated) gave VACV mCherry inh inactive, VACV Venus inh inactive, Pf growth 96h inconclusive, HCV inh inactive, NS1 inh inactive and Pf growth 48h inactive.
For Cc1cccc2c1cnn2C(=O)CCC(=O)NCc1ccc(F)cc1 the results were VACV mCherry inh inactive, VACV Venus inh inactive, Pf growth 96h 14.7µM, HCV inh inactive, NS1 inh inactive and Pf growth 48h inactive.
`Cc1cccc2cc(CN(C(=O)c3cnccn3)C3CCCCC3)c(Cl)nc12` gave VACV mCherry inh inactive, VACV Venus inh inactive, Pf growth 96h inconclusive, HCV inh inconclusive, NS1 inh inactive and Pf growth 48h 4.1µM.
Screening Cc1ccc(CSc2nnc(-c3cccs3)n2C)cc1 returned VACV mCherry inh inactive, VACV Venus inh inactive, Pf growth 96h inactive, HCV inh inactive, NS1 inh inactive and Pf growth 48h 12µM.
Screening CN(C)CC#CCOC(c1ccccc1)c1ccccc1 returned VACV mCherry inh inactive, VACV Venus inh inactive, Pf growth 96h inactive, HCV inh inactive, NS1 inh inactive and Pf growth 48h inactive.
COc1ccc(C(CC(=O)O)NC(=O)c2sc3ccccc3c2Cl)cc1 (configuration not stated) was read as VACV mCherry inh inactive, VACV Venus inh inactive, Pf growth 96h inactive, HCV inh inactive, NS1 inh inactive and Pf growth 48h inactive.
For CC(C)[C@H](NC(=O)c1ccccc1Cl)C(=O)OCC(=O)NC(=O)NC1CCCC1 the results were VACV mCherry inh inactive, VACV Venus inh inactive, Pf growth 96h inactive, HCV inh inactive, NS1 inh inactive and Pf growth 48h inactive.
`COCC(C)n1c(SCc2cc(C(=O)OC)c(C)o2)nc2ccccc2c1=O` (configuration not stated) gave VACV mCherry inh inactive, VACV Venus inh inactive, Pf growth 96h inconclusive, HCV inh 11µM, NS1 inh inactive and Pf growth 48h inactive.
`Cc1cc(C)nc(NNC2=CC(=[N+]3CCCCC3)CC(C)(C)C2)n1` gave VACV mCherry inh inactive, VACV Venus inh inactive, Pf growth 96h inconclusive, HCV inh inconclusive and Pf growth 48h inconclusive.
For CC(C)CCNC(=O)c1c(N)n(CC2CCCO2)c2nc3ccccc3nc12 (configuration not stated) the results were Pf growth 96h inactive, HCV inh inconclusive and NS1 inh inconclusive.
CCO[C@H]1OC(C(=O)N2CCN(Cc3ccc4c(c3)OCO4)CC2)=C[C@@H](c2ccc3c(c2)OCO3)[C@@H]1CCCO was read as VACV mCherry inh inactive, VACV Venus inh inactive, Pf growth 96h 13µM, HCV inh inactive, NS1 inh inactive and Pf growth 48h 5.9µM.
Screening O=C(COc1ccc(S(=O)(=O)N2CCOCC2)cc1)NCCCn1ccnc1 returned VACV mCherry inh inactive, VACV Venus inh inactive, Pf growth 96h inactive, HCV inh inactive, NS1 inh inactive and Pf growth 48h inactive.
`CCCCSC1=NN1c1nc(N)nc(C)c1CC` gave Pf growth 96h 8.3µM, HCV inh inactive and NS1 inh inactive.
c1ccc(-c2nn[nH]n2)nc1 was read as Pf growth 96h inactive, HCV inh inactive, NS1 inh inactive and Pf growth 48h inactive.
`COCCCn1c(N)c(C(=O)NCc2ccco2)c2nc3ccccc3nc21` gave VACV mCherry inh inactive, VACV Venus inh inactive, Pf growth 96h inconclusive, HCV inh inactive, NS1 inh inactive and Pf growth 48h 9.28µM.
CCN(CC)CCN1CCn2c3c(c4cc(C)ccc42)CCCC31 (configuration not stated) was read as Pf growth 96h 9.3µM, HCV inh 8.9µM, NS1 inh inactive and Pf growth 48h 3.7µM.
For CCCCCC(=O)Nc1cccc(C2=NOC3(C2)C[C@H](C(N)=O)N(C(=O)c2ccccc2)C3)c1 (some centres not stated) the results were VACV mCherry inh inactive, VACV Venus inh inactive, Pf growth 96h inconclusive, HCV inh inactive, NS1 inh inactive and Pf growth 48h inconclusive.
For CC(C)(C)c1csc(NC(=O)CS(=O)(=O)c2ccccc2)n1 the results were VACV mCherry inh inactive, VACV Venus inh inactive, Pf growth 96h inactive, HCV inh inactive, NS1 inh inactive and Pf growth 48h inactive.
For CC(=O)NC[C@@H]1CN(c2ccc(N3CCOCC3)c(F)c2)C(=O)O1 the results were Pf growth 96h 15.1µM and Pf growth 48h inactive.
CC(C)Oc1ccccc1/C=N/NC(=O)C1CCCC1 was read as VACV mCherry inh inactive, VACV Venus inh inactive, Pf growth 96h 2.62µM, HCV inh inactive, NS1 inh inactive and Pf growth 48h inactive.
Screening CCCCCCCCCCCCCCCC[N+](C)(C)CCl returned VACV mCherry inh inactive, VACV Venus inh inconclusive and HCV inh inactive.
`CC1CCCN(S(=O)(=O)c2ccc3c(c2)n(C)c(=O)c(=O)n3C)C1` (configuration not stated) gave Pf growth 96h inactive, HCV inh inactive, NS1 inh inactive and Pf growth 48h inactive.
For CCN(CC)C(=O)c1cccc2nc3ccccc3nc12 the results were VACV mCherry inh inactive, VACV Venus inh inactive, Pf growth 96h inactive, HCV inh inactive, NS1 inh inactive and Pf growth 48h inactive.
Cc1cccc(C(=O)n2cnnc2N)c1 was read as VACV mCherry inh inactive, VACV Venus inh inactive, Pf growth 96h inactive, HCV inh inactive, NS1 inh inactive and Pf growth 48h 10.4µM.
Screening COc1ccc(C2N(C(=O)c3ccccc3)CCN2C(=O)c2ccccc2)cc1 returned VACV mCherry inh inactive, VACV Venus inh inactive, Pf growth 96h inconclusive, HCV inh inactive, NS1 inh inactive and Pf growth 48h inconclusive.
CSCCNC(=O)C1(C)CCN1C(=O)c1sccc1C (configuration not stated) was read as VACV mCherry inh inactive and VACV Venus inh inactive.
Cn1c(=O)c(=O)n(C)c2cc(S(=O)(=O)N3CCN(C4CCCCC4)CC3)ccc21 was read as VACV mCherry inh inactive, VACV Venus inh inactive, Pf growth 96h 8.28µM, HCV inh inactive and NS1 inh inactive.
`Cc1nc(-c2ccc(C(=O)NCCO)cc2)cs1` gave VACV mCherry inh inactive, VACV Venus inh inactive, Pf growth 96h inactive, HCV inh inactive and Pf growth 48h inactive.
For COc1ccc(CSc2nc(C)cc(=O)[nH]2)cc1 the results were VACV Venus inh inactive, Pf growth 96h 4.7µM, HCV inh inactive, NS1 inh inactive and Pf growth 48h inactive.
For COc1ccc(/C=C(/C(=O)NCc2ccccc2)c2ccccc2)cc1 the results were VACV mCherry inh inactive, VACV Venus inh inconclusive, Pf growth 96h inactive, HCV inh inconclusive, NS1 inh inactive and Pf growth 48h inconclusive.
Screening CC1(C)CC(NC(=O)c2cccc(S(=O)(=O)Nc3cccc(Cl)c3)c2)CC(C)(C)N1 returned Pf growth 96h 4.7µM, HCV inh inactive and Pf growth 48h 13µM.
CCN(CC)S(=O)(=O)c1cccc(NC(=S)NC(=O)/C=C/c2ccc(S(=O)(=O)N3CCOCC3)cc2)c1 was read as VACV mCherry inh inactive, VACV Venus inh inactive, Pf growth 96h 4.7µM, HCV inh inactive, NS1 inh inactive and Pf growth 48h inconclusive.
